Laboratory results from PubChem BioAssay (NCATS).
Values without a mark were called inactive. Inconclusive results are not listed. Calls of active or inactive are those of the source. Unless noted, calls follow the shape of the dose curve; as a rule, active = well fitted curve in either direction with a large enough effect (not every such curve was filed as active); inconclusive = small, poorly fitted or top-dose-only effect, or another doubt; inactive = flat fitted curve, though single readings scatter.

Legend:
[1] = target: Lysosomal acid glucosylceramidase (Homo sapiens) (UniProt P04062); test: Glucocerebrosidase-p2 (AID 348; in the data active = potency below about 10 µM; also: potency is read from the fitted curve at half-maximal effect); conditions: purified GBA, blue fluorogenic substrate, 40 min
Sequence of Lysosomal acid glucosylceramidase (Homo sapiens) (P04062 whole entry, looked up): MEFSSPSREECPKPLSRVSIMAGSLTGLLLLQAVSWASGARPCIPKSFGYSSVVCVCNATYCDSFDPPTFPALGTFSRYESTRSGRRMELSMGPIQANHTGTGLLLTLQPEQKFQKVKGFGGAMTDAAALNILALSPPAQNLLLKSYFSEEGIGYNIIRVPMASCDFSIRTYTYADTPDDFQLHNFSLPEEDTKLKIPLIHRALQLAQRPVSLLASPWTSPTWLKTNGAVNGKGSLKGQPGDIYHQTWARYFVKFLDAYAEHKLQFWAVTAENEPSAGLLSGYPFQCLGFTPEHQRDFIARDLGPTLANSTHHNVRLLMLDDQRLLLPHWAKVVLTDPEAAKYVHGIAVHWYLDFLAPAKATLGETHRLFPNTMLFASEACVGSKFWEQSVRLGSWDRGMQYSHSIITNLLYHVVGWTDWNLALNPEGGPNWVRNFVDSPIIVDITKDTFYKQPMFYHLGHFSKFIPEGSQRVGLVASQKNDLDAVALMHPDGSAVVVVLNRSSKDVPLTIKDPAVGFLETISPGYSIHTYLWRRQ
Method in brief: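 Compounds titrated from 0.6 nM upwards against 0.2 nM enzyme in pH 5.9 citric acid/KH2PO4, taurocholate, tween-20; blue fluorogenic substrate 80 uM, 40 min room temperature, stopped and read Ex 365/Em 440 for AC50.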

[2] = AP1 Signaling Pathway (AID 357); conditions: ME-180 AP-1-bla reporter, EGF-induced, beta-lactamase ratio, 5 h; at 7.69 µM (top of the series) unless noted;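 also: ME-180 reporter cells stimulated with EGF at its EC50 level; % is scaled to controls: 0 for no effect and ±100 for the full control effect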
Method in brief: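 AP-1-bla ME-180 cells, Opti-MEM + 0.5% dialyzed FBS, plated overnight 37 °C. Cpd titration + EC50 EGF, 5 h 37 °C. CCF4 2.5 h RT; ex 405, em 460/530 ratio → %activity, AC50.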

[3] = target: Cytochrome P450 1A2 (Homo sapiens) (UniProt P05177); test: p450-cyp1a2 (AID 410; calls by dose curve; also: potency is read from the fitted curve at half-maximal effect;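 as to activity change, negative = inhibition: -100% = full effect of reference inhibitor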); conditions: recombinant CYP1A2, luciferin-ME demethylation, luminescence; series mostly up to 57 µM
Sequence of Cytochrome P450 1A2 (Homo sapiens) (P05177 whole entry, looked up): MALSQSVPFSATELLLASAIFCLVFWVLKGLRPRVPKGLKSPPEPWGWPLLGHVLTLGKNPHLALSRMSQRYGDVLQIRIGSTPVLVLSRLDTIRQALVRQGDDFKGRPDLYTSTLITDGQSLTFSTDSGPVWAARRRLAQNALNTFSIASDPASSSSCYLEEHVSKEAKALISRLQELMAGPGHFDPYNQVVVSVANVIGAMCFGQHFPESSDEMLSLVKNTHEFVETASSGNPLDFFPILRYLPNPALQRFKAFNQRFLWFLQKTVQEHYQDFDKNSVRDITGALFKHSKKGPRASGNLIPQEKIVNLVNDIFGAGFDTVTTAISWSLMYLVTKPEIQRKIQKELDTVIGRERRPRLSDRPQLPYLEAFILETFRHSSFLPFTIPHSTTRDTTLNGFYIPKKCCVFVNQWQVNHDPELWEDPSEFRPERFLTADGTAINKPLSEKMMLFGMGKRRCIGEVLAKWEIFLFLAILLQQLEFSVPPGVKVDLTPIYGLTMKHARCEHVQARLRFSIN
Method in brief: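 Luminescent readout of luciferin formed from Luciferin-ME by human CYP1A2; data normalized against complete inhibition by 57 uM furafylline. Enzyme 20nM, substrate 100uM at Km, 100mM KPO4 buffer, 60 min reaction at room temperature.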

[4] = NFAT Signaling Pathway (AID 444); conditions: Jurkat NFAT-bla M1, carbachol, beta-lactamase ratio, 5 h; at 7.69 µM (top of the series) unless noted;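 also: carbachol stimulus at about its EC50 of 1 µM final; % is scaled to controls: 0 for no effect and ±100 for the full control effect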
Method in brief: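 Jurkat cells carrying an NFAT-driven β-lactamase reporter and co-transfected muscarinic M1 receptor were treated with compound plus carbachol (1 uM final, an EC50 level) for 5 h at 37 °C. CCF4 loading followed for 1 h at RT; 460/530 nm ratio gave %activity.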

[5] = Stat Signaling Pathway (AID 446); conditions: ME-180 (cervical carcinoma) SIE beta-lactamase reporter, IL-6 stimulated, 5 h; at 7.69 µM (top of the series) unless noted;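 also: ME-180 cervical cancer cells given 40 pM IL-6 alongside compound; SIE-controlled beta-lactamase reporter measured as 460/530 nm FRET emission ratio; % is scaled to controls: 0 for no effect and ±100 for the full control effect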
Method in brief: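 IL-6/STAT signaling read in ME-180 cells via an SIE beta-lactamase reporter. Stimulus was 40 pM IL-6 (its AC50) for 5 hrs, so both activation and inhibition register.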

[6] = target: Glucocorticoid receptor (Homo sapiens) (UniProt P04150); test: GR-EFC Redistribution (AID 451; calls by dose curve; also: potency is read from the fitted curve at half-maximal effect); conditions: CHO-K1 GR-EFC translocation, beta-gal luminescence, 2 h
Sequence of Glucocorticoid receptor (Homo sapiens) (P04150 whole entry, looked up, the tested form may be a part): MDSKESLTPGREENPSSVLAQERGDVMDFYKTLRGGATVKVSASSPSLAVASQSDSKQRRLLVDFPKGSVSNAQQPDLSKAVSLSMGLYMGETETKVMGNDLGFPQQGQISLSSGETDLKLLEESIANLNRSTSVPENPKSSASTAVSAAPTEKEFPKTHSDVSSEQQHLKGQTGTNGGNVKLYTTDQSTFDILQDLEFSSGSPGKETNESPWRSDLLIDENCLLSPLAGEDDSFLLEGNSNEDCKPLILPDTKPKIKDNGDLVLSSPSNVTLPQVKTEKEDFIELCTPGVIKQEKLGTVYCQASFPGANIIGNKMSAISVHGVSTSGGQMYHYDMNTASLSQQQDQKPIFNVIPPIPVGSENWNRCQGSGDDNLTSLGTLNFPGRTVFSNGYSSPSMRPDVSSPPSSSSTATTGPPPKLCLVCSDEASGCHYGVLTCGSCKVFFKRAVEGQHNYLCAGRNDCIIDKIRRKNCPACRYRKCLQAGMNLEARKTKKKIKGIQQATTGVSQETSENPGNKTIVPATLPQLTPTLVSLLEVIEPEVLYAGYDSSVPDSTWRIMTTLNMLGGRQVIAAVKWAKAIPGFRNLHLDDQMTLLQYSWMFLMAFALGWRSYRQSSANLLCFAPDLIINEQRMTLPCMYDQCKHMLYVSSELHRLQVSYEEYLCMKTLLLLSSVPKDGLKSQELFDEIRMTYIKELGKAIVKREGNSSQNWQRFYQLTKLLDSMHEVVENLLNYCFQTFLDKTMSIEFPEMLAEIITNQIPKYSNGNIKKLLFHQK
Method in brief: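 CHO-K1 cells stably expressing nuclear-localized β-gal enzyme acceptor and GR fused C-terminally to the enzyme donor fragment; ligand-driven nuclear translocation restores β-gal by complementation. Compounds titrated up to 46 uM final, 2 h at 37 °C; luminescence read.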

[7] = target: Mitogen-activated protein kinase 10 (Mus musculus) (UniProt Q61831); test: JNK3 AlphaScreen Assay (AID 530); conditions: JNK3 lysate, c-Jun phosphorylation; series mostly up to 57.1 µM;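 also: kinase came from lysate of stimulated human HepG2 cells; signal reports phosphorylation of biotinylated GST-cJun 1-79 at Ser73 with 10 µM ATP; % is scaled to controls: 0 for no effect and ±100 for the full control effect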
Method in brief: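 Inhibitors reduce antibody binding to phosphorylated biotin-cJun, lowering AlphaScreen luminescence. Lysates from HepG2 cells pre-activated by IL-1beta plus TNF-alpha supplied JNK3; compounds were titrated.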

[8] = target: 3',5'-cyclic-AMP phosphodiesterase 4B (Homo sapiens) (UniProt Q07343); test: qHTS Assay for Inhibitors of PDE-IV (AID 607; active = well fitted activation curve with a large enough effect in the main read-out, with a control signal flat, not every such curve was filed as active; also: % of control where 0% means no effect); conditions: HEK293 ACTOne CNG channel cells, membrane potential fluorescence; series mostly up to 22.9 µM
Sequence of 3',5'-cyclic-AMP phosphodiesterase 4B (Homo sapiens) (Q07343 whole entry, looked up): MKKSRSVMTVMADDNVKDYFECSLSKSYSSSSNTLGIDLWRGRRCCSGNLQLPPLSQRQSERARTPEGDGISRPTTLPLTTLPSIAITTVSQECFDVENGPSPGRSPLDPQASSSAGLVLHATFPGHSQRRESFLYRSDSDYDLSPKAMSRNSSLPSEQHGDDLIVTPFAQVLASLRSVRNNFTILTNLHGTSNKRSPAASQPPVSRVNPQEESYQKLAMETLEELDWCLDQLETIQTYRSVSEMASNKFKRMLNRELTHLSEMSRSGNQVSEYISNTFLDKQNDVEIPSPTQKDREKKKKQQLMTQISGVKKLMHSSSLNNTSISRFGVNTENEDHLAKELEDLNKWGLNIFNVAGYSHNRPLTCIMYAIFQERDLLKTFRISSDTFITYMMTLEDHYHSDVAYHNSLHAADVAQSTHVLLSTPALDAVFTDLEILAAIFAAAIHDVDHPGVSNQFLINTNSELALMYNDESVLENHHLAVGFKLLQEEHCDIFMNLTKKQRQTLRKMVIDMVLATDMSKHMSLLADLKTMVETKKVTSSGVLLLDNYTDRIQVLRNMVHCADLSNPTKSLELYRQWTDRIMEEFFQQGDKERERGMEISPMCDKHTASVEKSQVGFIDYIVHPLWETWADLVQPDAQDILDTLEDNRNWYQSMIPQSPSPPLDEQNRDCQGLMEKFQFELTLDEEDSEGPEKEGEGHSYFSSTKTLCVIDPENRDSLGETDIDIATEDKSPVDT
Method in brief: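 Live HEK293 cells with a modified cyclic nucleotide-gated (CNG) channel report intracellular cAMP via membrane-potential dye fluorescence (ex 535/em 590 nm). Endogenous PDE-IV was targeted. Compounds were tested at up to 22.9 uM final; RO 20-1724 100 uM served as control.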

[9] = target: Cytochrome P450 3A4 (Homo sapiens) (UniProt P08684); test: qHTS Assay for Inhibitors and Substrates of Cytochrome P450 3A4 (AID 884; active = well fitted curve in the direction sought with a large enough effect; an effect the other way counts as inactive or inconclusive; also: nearly all actives have a fitted effect of over 50% in size; also: potency is read from the fitted curve at half-maximal effect); conditions: recombinant CYP3A4, Luciferin-PPXE luminescence; series mostly up to 57.1 µM
Sequence of Cytochrome P450 3A4 (Homo sapiens) (P08684 whole entry, looked up): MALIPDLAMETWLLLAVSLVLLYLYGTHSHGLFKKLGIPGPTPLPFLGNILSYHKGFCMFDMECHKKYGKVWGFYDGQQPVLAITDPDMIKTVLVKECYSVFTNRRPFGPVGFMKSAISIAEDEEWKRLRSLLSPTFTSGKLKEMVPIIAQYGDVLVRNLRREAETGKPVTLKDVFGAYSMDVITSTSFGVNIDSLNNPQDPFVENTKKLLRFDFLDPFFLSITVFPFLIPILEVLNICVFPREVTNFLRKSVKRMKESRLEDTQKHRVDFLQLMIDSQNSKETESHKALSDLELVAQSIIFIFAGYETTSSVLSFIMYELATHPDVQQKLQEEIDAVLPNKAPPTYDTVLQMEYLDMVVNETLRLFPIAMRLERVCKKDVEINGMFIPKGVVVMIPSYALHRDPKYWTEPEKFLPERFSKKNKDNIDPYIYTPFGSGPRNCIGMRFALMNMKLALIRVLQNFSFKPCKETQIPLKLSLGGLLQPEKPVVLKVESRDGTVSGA
Method in brief: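 20 nM human CYP3A4 with 25 uM Luciferin-PPXE (at KM) in 200 mM KPO4, preincubated 10 min with compound; NADPH regeneration started a 60 min RT reaction. Luciferin detected by luminescence, normalized to 57 uM ketoconazole as full inhibition.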

[10] = Primary qHTS for small molecule stabilizers of the endoplasmic reticulum resident proteome: Secreted ER Calcium Modulated Protein (SERCaMP) assay (AID 1508630; active = well fitted curve in the direction sought with a large enough effect; an effect the other way counts as inactive or inconclusive; also: % is scaled to controls: 0 for no effect and ±100 for the full control effect); conditions: SH-SY5Y GLuc-SERCaMP (Gaussia luciferase released on ER calcium loss) secretion, thapsigargin, luminescence; series mostly up to 38.4 µM
Method in brief: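 GLuc-SERCaMP-expressing SH-SY5Y cells, pretreated 16 h with compound, are challenged with thapsigargin to empty ER calcium stores; after 4 h, coelenterazine is added directly to the medium and luminescence is imaged.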

[11] = target: Cytochrome P450 3A4 (Homo sapiens) (UniProt P08684); test: qHTS Assay for Activators of Cytochrome P450 3A4 (AID 885; active = well fitted curve in the direction sought with a large enough effect; an effect the other way counts as inactive or inconclusive; also: nearly all actives have a fitted effect of over 65% in size; also: potency is read from the fitted curve at half-maximal effect); conditions: recombinant CYP3A4, Luciferin-PPXE luminescence, 60 min; series mostly up to 57.1 µM
Method in brief: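 Quantitative HTS format: compounds preincubated with 20nM human CYP3A4 and Luciferin-PPXE substrate at KM, reaction started by NADPH regeneration, stopped after 60 min, luciferase luminescence read 20 min later.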

[12] = target: Cytochrome P450 2C9 (Homo sapiens) (UniProt P11712); test: qHTS Assay for Inhibitors and Substrates of Cytochrome P450 2C9 (AID 883; active = well fitted curve in the direction sought with a large enough effect; an effect the other way counts as inactive or inconclusive; also: nearly all actives have a fitted effect of over 60% in size; also: potency is read from the fitted curve at half-maximal effect); conditions: recombinant CYP2C9, luciferin-H luminescence, 60 min; series mostly up to 57.1 µM
Sequence of Cytochrome P450 2C9 (Homo sapiens) (P11712 whole entry, looked up): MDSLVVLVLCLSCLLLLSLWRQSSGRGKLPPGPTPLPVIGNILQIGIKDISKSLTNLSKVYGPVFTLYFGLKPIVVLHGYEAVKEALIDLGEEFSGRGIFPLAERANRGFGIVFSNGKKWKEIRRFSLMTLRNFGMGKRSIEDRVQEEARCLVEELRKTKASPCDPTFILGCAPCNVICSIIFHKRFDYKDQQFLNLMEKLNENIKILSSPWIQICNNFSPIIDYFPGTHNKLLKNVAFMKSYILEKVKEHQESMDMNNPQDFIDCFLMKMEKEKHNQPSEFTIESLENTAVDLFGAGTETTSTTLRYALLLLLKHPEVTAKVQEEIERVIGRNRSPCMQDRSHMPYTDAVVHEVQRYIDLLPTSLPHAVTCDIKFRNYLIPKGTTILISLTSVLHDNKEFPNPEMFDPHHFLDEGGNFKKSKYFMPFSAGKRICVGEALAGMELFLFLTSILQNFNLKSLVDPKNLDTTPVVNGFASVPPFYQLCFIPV
Method in brief: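 CYP2C9 deoxyluciferin hydroxylation, 37C, 60 min with NADPH regeneration; 10nM enzyme, 100uM Luciferin-H (KM). Glo detection reagent stopped reaction; luminescence normalized to sulphaphenazole (57uM) full inhibition.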

[13] = target: Cytochrome P450 2D6 (Homo sapiens) (UniProt P10635); test: qHTS Assay for Inhibitors and Substrates of Cytochrome P450 2D6 (AID 891; active = well fitted curve in the direction sought with a large enough effect; an effect the other way counts as inactive or inconclusive; also: nearly all actives have a fitted effect of over 60% in size; also: potency is read from the fitted curve at half-maximal effect); conditions: recombinant CYP2D6, luciferin-ME EGE luminescence; series mostly up to 57.1 µM
Sequence of Cytochrome P450 2D6 (Homo sapiens) (P10635 whole entry, looked up): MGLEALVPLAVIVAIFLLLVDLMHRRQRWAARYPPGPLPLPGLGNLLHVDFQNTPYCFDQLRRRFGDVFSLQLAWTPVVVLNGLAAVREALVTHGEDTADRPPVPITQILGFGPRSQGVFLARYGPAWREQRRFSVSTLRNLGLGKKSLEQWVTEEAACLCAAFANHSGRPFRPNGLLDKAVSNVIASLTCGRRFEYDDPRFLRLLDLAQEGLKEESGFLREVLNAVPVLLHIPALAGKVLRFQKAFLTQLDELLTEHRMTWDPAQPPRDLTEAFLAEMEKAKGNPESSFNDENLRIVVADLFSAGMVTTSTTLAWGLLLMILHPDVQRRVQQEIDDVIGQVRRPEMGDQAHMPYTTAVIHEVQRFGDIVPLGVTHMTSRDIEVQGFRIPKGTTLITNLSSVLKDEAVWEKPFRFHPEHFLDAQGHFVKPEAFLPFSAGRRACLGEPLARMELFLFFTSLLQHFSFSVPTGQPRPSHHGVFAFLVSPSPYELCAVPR
Method in brief: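 Human CYP2D6 (5 nM) with 30 uM Luciferin-ME EGE (at Km) in 100 mM KPO4, compound preincubated 10 min, then NADPH regeneration system for 60 min at room temperature. Luciferin read by luminescence; normalized to 1.43 uM quinidine.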

[14] = target: Cytochrome P450 2C19 (Homo sapiens) (UniProt P33261); test: qHTS Assay for Inhibitors and Substrates of Cytochrome P450 2C19 (AID 899; active = well fitted curve in the direction sought with a large enough effect; an effect the other way counts as inactive or inconclusive; also: % is scaled to controls: 0 for no effect and ±100 for the full control effect; nearly all actives have a fitted effect of over 60% in size); conditions: recombinant CYP2C19, luciferin-H EGE luminescence; series mostly up to 57.1 µM
Sequence of Cytochrome P450 2C19 (Homo sapiens) (P33261 whole entry, looked up): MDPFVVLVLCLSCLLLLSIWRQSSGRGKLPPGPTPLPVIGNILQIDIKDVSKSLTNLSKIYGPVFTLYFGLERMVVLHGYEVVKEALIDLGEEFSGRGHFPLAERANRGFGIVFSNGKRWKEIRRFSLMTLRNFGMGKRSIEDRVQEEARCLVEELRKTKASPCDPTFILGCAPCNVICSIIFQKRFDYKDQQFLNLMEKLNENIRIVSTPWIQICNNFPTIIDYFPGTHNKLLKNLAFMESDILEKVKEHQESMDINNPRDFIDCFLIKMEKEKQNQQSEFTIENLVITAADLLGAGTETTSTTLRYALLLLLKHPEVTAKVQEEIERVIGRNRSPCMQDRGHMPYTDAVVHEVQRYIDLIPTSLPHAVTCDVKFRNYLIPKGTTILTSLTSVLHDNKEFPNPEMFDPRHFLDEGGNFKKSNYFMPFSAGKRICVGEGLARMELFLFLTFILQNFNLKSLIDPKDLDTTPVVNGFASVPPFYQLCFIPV
Method in brief: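 In 50mM KPO4, the reaction held 5nM enzyme and KM-level (10uM) Luciferin-H EGE; it ran 60 min at 37C after NADPH regeneration and a 10 min compound preincubation. Luminescence values were scaled to 57uM ketoconazole as complete inhibition.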

Structure (SMILES)	Potency [1]	activity change, negative = inhibition [2]	Potency [3]	activity change, negative = inhibition [4]	activity, negative = inhibition [5]	Potency [6]	Potency [7]	Potency [8]	Potency [9]	outcome [10]	Potency [11]	Potency [12]	Potency [13]	Potency [14]
COc1ccc(NC(=O)N2CCC3(CC2)CCN(C(=O)c2cccn2C)CC3)cc1	> 11.4 µM	-7.7%	inactive	-0.784%	2.55%	> 46 µM	inactive	inactive	inactive	inactive	–	–	–	–
O=C(c1cnccn1)N1CCC2(CC1)CCN(c1ccccn1)CC2	> 11.4 µM	-11.4%	inactive	-4.5%	3.98%	> 46 µM	inactive	inactive	inactive	inactive	–	–	–	–
CC(=O)N1CCC2(CC1)CCN(c1cccc(-c3ccccc3)c1)CC2	> 11.4 µM	-13.2%	3.98 µM (active)	16.7%	18.6%	> 46 µM	inactive	inactive	–	inactive	–	–	–	–
COCC(=O)N1CCC2(CCCN(C(=O)Nc3cccc(C#N)c3)C2)CC1	> 11.4 µM	-3.42%	inactive	-3.66%	-1.02%	> 46 µM	inactive	inactive	–	inactive	–	–	–	–
COc1ccc(NC(=O)N2CCC3(CC2)CCN(C(=O)c2ccco2)CC3)cc1	> 11.4 µM	-4.61%	20 µM (active)	3.53%	-1.71%	> 46 µM	inactive	inactive	–	inactive	–	–	–	–
COc1ccc(C(=O)N2CCC3(CC2)CCN(c2ncccn2)CC3)cc1	> 11.4 µM	3.18%	inactive	0.535%	4.32%	> 46 µM	inactive	inactive	inactive	inactive	5.01 µM (active)	–	–	–
COc1ccc(C(=O)N2CCC3(CCN(Cc4ccncc4)CC3)CC2)cc1	> 11.4 µM	-7.79%	inactive	-24.2%	11.1%	> 46 µM	inactive	inactive	–	inactive	inactive	–	–	–
O=C(c1cc(C(F)(F)F)cc(C(F)(F)F)c1)N1CCC2(CC1)CN(c1ncccn1)C2	> 11.4 µM	-14.3%	inactive	31%	1.12%	> 46 µM	inactive	inactive	–	inactive	–	inactive	inactive	inactive
COCCn1c(=O)c(-c2ccc(Cl)cc2)nc2cnc(Oc3ccccc3)nc21	> 11.4 µM	-8.55%	0.794 µM (active)	17.4%	-10%	> 46 µM	inactive	inactive	–	inactive	inactive	7.94 µM (active)	–	–
CS(=O)(=O)N1CCC2(CCCN(c3ncccn3)C2)CC1	> 11.4 µM	1.67%	15.8 µM (active)	2.98%	-8.29%	> 46 µM	inactive	inactive	–	inactive	–	–	–	–
COc1ccc(NC(=O)N2CC3(CCN(S(=O)(=O)c4ccccc4)CC3)C2)cc1	> 11.4 µM	-1.69%	inactive	10.6%	-2.28%	> 46 µM	inactive	inactive	–	inactive	inactive	–	–	–
O=S(=O)(c1ccccc1)N1CCC2(CC1)CN(C(c1ccccc1)c1ccccc1)C2	> 11.4 µM	15.1%	inactive	-14.8%	-6.71%	> 46 µM	inactive	inactive	inactive	inactive	3.16 µM (active)	–	2.51 µM (active)	–
O=C(c1ccncc1)N1CCC[C@@]2(CCN(c3ccccc3)C2)C1	> 11.4 µM	-9.5%	inactive	-16.6%	3.29%	> 46 µM	inactive	inactive	3.16 µM (active)	inactive	inactive	–	–	–
O=C(c1cccc(F)c1)N1CCC2(CC1)CCN(c1ccc(-c3ccccc3)cc1)CC2	> 11.4 µM	4.61%	inactive	0.978%	-7.26%	> 46 µM	inactive	inactive	inactive	inactive	12.6 µM (active)	–	–	–
O=S(=O)(c1ccccc1)N1CCC2(CCCN(c3cccc(-c4ccccc4)c3)C2)CC1	> 11.4 µM	7.43%	inactive	-13.9%	-0.269%	> 46 µM	inactive	inactive	3.98 µM (active)	inactive	inactive	–	–	–
